# Experimental data reported in PubChem BioAssay AID887 (National Center for Advancing Translational Sciences (NCATS), 2007).
# Values joined by “and” are separate entries in the source; they are usually repeats but may differ in a detail not shown here. Equal values may be shown once. Among all 74,000 compounds or so, about 1,100 (1.5%) were called active. About 5% were inconclusive and are not listed. For the sample, actives were picked, then their nearest neighbours and some compounds at random. Values without a mark were called inactive. The call rests on the fitted dose curve; in most records, active means well fitted inhibition curve with a large enough effect; inconclusive means small, poorly fitted or top-dose-only effect; inactive means no such curve, though single readings can be large or run the other way.
# Target: Polyunsaturated fatty acid lipoxygenase ALOX15 (Homo sapiens) (UniProt P16050)
# Sequence (P16050 whole entry, looked up): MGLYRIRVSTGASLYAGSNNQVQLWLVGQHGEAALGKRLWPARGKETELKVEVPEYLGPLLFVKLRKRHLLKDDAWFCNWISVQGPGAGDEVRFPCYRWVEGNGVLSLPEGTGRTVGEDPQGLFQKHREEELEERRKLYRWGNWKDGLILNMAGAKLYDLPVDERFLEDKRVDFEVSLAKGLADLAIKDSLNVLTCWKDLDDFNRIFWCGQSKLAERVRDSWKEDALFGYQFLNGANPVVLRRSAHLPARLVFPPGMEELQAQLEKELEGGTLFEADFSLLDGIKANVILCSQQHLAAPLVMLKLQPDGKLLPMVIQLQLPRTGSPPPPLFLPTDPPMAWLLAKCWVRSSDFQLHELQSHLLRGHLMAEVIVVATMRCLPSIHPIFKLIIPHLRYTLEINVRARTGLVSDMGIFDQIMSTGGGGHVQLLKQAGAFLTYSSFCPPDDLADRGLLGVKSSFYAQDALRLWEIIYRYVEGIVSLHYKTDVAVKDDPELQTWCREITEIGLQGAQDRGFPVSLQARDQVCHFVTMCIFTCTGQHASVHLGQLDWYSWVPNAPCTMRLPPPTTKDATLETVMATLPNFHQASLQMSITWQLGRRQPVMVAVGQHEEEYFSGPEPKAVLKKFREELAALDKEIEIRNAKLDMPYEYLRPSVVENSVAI
# Test: qHTS Assay for Inhibitors of 15-hLO (15-human lipoxygenase); further: nearly all actives have a fitted effect of over 55% in size
# Settings: purified 15hLO-1, xylenol orange hydroperoxide absorbance; series mostly up to 57.1 µM; activity change, negative = inhibition: at the top concentration
# Description: Assay Overview: NIH Molecular Libraries Screening Centers Network [MLSCN] NIH Chemical Genomics Center [NCGC] MLSCN Grant: MH081283-01A1 PI Name: Holman, T.R., University of California, Santa Cruz Human lipoxygenase 15hLO-1 is a member of the closely related lipoxygenase family of enzymes which catalyze the site-specific oxidation of arachidonic acid to various hormone precursor molecules and as such is a candidate for drug development in a variety of disease areas, such as cancer and inflammation. Inhibition of 15hLO-1 activity was screened by utilizing arachidonic acid as a substrate. The extent of hydroperoxide product formation was measured by a secondary chromogenic reaction in which xylenol orange (XO, Sigma-Aldrich, cat. number 39,818-7) reacts with the ferric ions produced from the reaction between the hydroperoxide and ferrous ions. The Fe(III)-XO complex is characterized with red-shifted absorbance at 560 nm. A purified preparation of human 15hLO-1 was supplied by Professor Ted Holman, University of California, Santa Cruz.
# Assay Protocol: Buffer: 25 mM Hepes pH 7.5, 0.01% Triton X-100. Reagents/Controls: Buffer in columns 3 and 4 as negative control (no enzyme). Substrate solution: 50 uM arachidonic acid (Sigma-Aldrich, St. Louis, MO) final concentration dispensed throughout the plate. Enzyme: 40 nM 15hLO-1 final concentration in columns 1, 2, 5-48. Column 1 is neutral (100% activity). Column 2 contained pin-transferred titration of NDGA (nordihidroguaiaretic acid, Sigma-Aldrich, N 5023, top concentration 10 mM in DMSO, then 1:2 dilution in duplicate). (Dilution factor: 23 nL into 4 uL.) Chromogenic detection reagent (divalent iron/xylenol orange, Fe-XO): 200 uM xylenol orange plus 300 uM ferrous ammonium sulfate prepared freshly in 50 mM sulfuric acid. Assay Steps: Three uL of enzyme were dispensed to 1536-well Greiner black clear bottom plates. Compounds and controls (23 nL) were transferred via Kalypsys PinTool. The plates were incubated for 15 min at room temperature, and then 1 uL of substrate solution was added to start the reaction. After room temperature incubation for 6 minutes, 4 uL of Fe-XO solution was added to each well followed by a short spin (1000 rpm, 15 sec) and the plates were then incubated for 30 min. The absorbance at 405 and 573 nm were measured using ViewLux (Perkin-Elmer) High-throughput CCD imager and absorbance protocol settings. The 573-to-405 absorbance ratio was used to compute reaction progress.
# On the % scale 0 is the no-effect control and ±100 the full control effect; potency means the concentration at half of the fitted maximal effect.
SMILES,"activity change, negative = inhibition",Potency
CO[C@H]1COC(=O)CCC[C@@H](C)[C@H](OC)COC(=O)[C@@H](C)NC(=O)C/C=C\[C@@H]1C,-1.39% [at 11.4 µM],
CC(C)C(c1nnnn1CCc1ccccc1)N1CCN(C(=O)c2ccco2)CC1 (centres undefined),4.74%,
O=C(Oc1cc(OC(=O)c2ccccc2)c2c(c1)OC(c1ccc(OC(=O)c3ccccc3)c(OC(=O)c3ccccc3)c1)[C@@H](OC(=O)c1ccccc1)C2)c1ccccc1 (some centres undefined),-3.99%,
CCCN(C/C=C\I)[C@@H]1CCc2cccc(O)c2C1,1.31% [at 25.6 µM],
CC1CCc2c(sc3c2C2=NS(=O)(=O)CCN2C=N3)C1 (centres undefined),-0.657%,
N#Cc1ccccc1-n1c(N)c(C(=O)N2CCCC2)sc1=S,,20 µM (active)
CC(=O)OCC1OC(C#Cc2ccccc2Cl)C=CC1OC(C)=O (centres undefined),-0.11% [at 11.4 µM],
CCC1=C/C(=C\c2ccc3c(c2)OCO3)C(=O)S1,,25.1 µM (active)
C=C[C@](C)(O)CCC1C(=C)CCC2[C@@](C)(CO)CCC[C@@]12C (some centres undefined),-22.8%,
C[C@H]1CC[C@H](C(=O)O)N[C@@H]1c1ccc(C#Cc2ccccc2)cc1,-4.38% [at 11.4 µM],
Nc1nnc(SCCN2C(=O)c3ccccc3S2(=O)=O)s1,inactive,
CC(=O)OCC(=O)[C@@]1(O)CCC2C3CCC4=CC(=O)CC[C@@]4(C)[C@]3(F)C(O)C[C@]21C (some centres undefined),-0.0872%,
COCCCNC(=O)CSc1nc2ccc(N3CCOCC3)cc2c(=O)n1CCc1ccccc1,-12%,
CC1OC(OCC2OC(Oc3c(-c4ccc(O)c(O)c4)oc4cc(O)cc(O)c4c3=O)C(O)C(O)C2O)[C@@H](O)C(O)C1O (some centres undefined),4.76%,
CCOc1ccc2[nH]c(=O)c(CN(Cc3nnnn3CCc3ccccc3)CC3CCCO3)cc2c1 (centres undefined),-10.3%,
N#Cc1ccc(COC(=O)Cn2nnc(-c3ccccc3)n2)cc1,-11.8%,
CC(C)C(N)C(=O)OCCOCn1cnc2c(=O)[nH]c(N)nc21 (centres undefined),13.5%,
Cc1cccc2c3c(ccc12)C1=C(C(=O)C3=O)C(C)CO1 (centres undefined),-24.2%,
CC(=O)OCC(=O)C1CCC2C3CCC4=CC(=O)CC[C@@]4(C)C3CC[C@]12C (some centres undefined),-4.9%,
CC1CCCCN1CCCNC(=O)c1ccc(-n2c(=O)c(=O)[nH]c3ccccc32)cc1 (centres undefined),-1.94%,
CC(=O)OCC1OC(C#CCCCc2ccccc2)C=CC1OC(C)=O (centres undefined),-1.12% [at 11.4 µM] and 1.25% [at 11.4 µM],
CN(C)CCc1c[nH]c2ccc(Cn3cncn3)cc12,-7.19%,

SMILES,"activity change, negative = inhibition",Potency
Cc1nnc(SCC(=O)N2CCc3ccccc32)n1-c1ccccc1,2.3%,
CCC(C(=O)NC1CCCC1)N(C(=O)c1snc(C(N)=O)c1N)c1ccc2c(c1)OCCO2 (centres undefined),,25.1 µM (active)
COc1ccc(C2CC(=O)c3c(O)cc(OC4OC(COC5OC(C)C(O)C(O)C5O)C(O)C(O)C4O)cc3O2)cc1O (centres undefined),-2.78% [at 25.6 µM],
CCCc1[nH]nc2c1C(c1ccc(OC(=O)c3ccco3)cc1)C(C#N)=C(N)O2 (centres undefined),2.65%,
CN1CCc2nc(-c3ccccc3)c(-c3ccccc3)cc2C1,3.18% [at 11.4 µM],
CCN(CC)c1ccc2oc(=O)c(C)nc2c1,,25.1 µM (active)
COc1cccc([C@H](O)Cn2cc(-c3ccc(CON=C(C)C)cc3)nn2)c1,15.5% [at 11.4 µM],
CO[C@H]1COC(=O)[C@@H](OCc2ccccc2)/C=C\[C@H](C)[C@@H](OC)COC(=O)[C@H](OCc2ccccc2)/C=C\[C@@H]1C,-2.96% [at 11.4 µM],
Oc1ccc(-c2csc(Nc3cccnc3)n2)cc1,-7.34%,
O=C1OC(C(O)CO)C(O)=C1O (centres undefined),0.473%,
C/C(CCN1CCc2nc(-c3ccccc3)c(-c3ccccc3)cc2C1)=N\O[C@@H](C)c1cn([C@@H]2COC[C@@H]2O)nn1,0.588% [at 11.4 µM],
CC(C)[C@H]1CC[C@@H](C)C[C@H]1O,14.8% [at 25.6 µM],
CC(C)C1=CC2=CC[C@@H]3[C@](C)(CO)CCC[C@]3(C)C2CC1 (some centres undefined),,1.58 µM (active)
C=CC(=O)c1ccc2ccccc2c1,,12.6 µM (active)
CC1=C(/C=C/C(C)=C/C=C/C(C)=C/C=C/C=C(C)/C=C/C=C(C)/C=C/C2=C(C)CCCC2(C)C)C(C)(C)CCC1,12.1%,
CCOC(=O)CSC1=C(C#N)C(c2sccc2C)CC(=O)N1 (centres undefined),1.77%,
CC/C=C/C/C=C/C/C=C/CCCCCCCC(=O)OCC,,2.51 µM (active)
N#CC(C(=O)c1ccc(S(=O)(=O)N2CCCCCC2)cc1)c1nc2ccccc2[nH]1 (centres undefined),7.16%,
C=C1C(=O)C23C(O)C1CCC2[C@]12COC3(O)C(O)C1C(C)(C)CC[C@H]2O (some centres undefined),0.681%,
CCOC(=O)c1cccc(NC(=O)CCn2nnc3ccccc32)c1,-10.8%,
Cc1cccn2c(=O)c3cc(C(=O)NCc4ccccn4)n(C)c3nc12,15.7%,
CCCc1[nH]nc2c1C(C1CC=CCC1)C(C#N)=C(N)O2 (centres undefined),-21%,
